In assay [1] the target is Cell division control protein 42 homolog (Homo sapiens) (UniProt P60953). Put plainly: activated mutant Cdc42 GTP-binding inhibitors, dose response, biochemical, multiplex bead flow cytometry, Bodipy-FL-GTP (AID 1333;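 active means fitted half-maximal concentration within the tested dose range, moderate curve steepness, a statistically real signal drop, and little compound fluorescence or tag-binding interference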).
Assay [2] has the same target. Put plainly: wildtype Cdc42 GTP-binding inhibitors, dose response, biochemical, multiplex bead flow cytometry, Bodipy-FL-GTP (AID 1334;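 active means fitted half-maximal concentration within the tested range, moderate curve steepness, significant signal drop, and little compound fluorescence or bead-linkage interference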). The conditions noted are these: bead-based flow cytometry, Bodipy-FL-GTP binding to GST-Cdc42; at 100 µM (top of the series) unless noted.
In assay [3] the target is GTPase HRas (Homo sapiens) (UniProt P01112). Nature of the assay: inhibitors of GTP binding to wildtype Ras, dose response, biochemical, multiplex bead flow cytometry (AID 1335;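 active means fitted half-maximal concentration within 10 nM to 100 µM, steepness 0.5 to 2, significant signal drop, low assay interference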). The settings on record: bead-based flow cytometry, Bodipy-GTP binding to GST-Ras; at 100 µM (top of the series) unless noted.
Assay [4] has as its system Ras-related protein Rab-7a (dog), GTP binding. Nature of the assay: Rab7 GTP binding inhibitors, potency, dose response, biochemical, wildtype, multiplex bead flow cytometry (AID 1336; call rule not given here).
For assay [5], the target named is Ras-related C3 botulinum toxin substrate 1 (Homo sapiens) (UniProt P63000). Put plainly: wildtype Rac1 GTP binding inhibitors, dose response, biochemical, multiplex bead flow cytometry (AID 1340). The conditions noted are these: GST-Rac1 beads, Bodipy-FL-GTP binding; at 100 µM (top of the series) unless noted.
Assay [6] has as its target GTPase HRas (Homo sapiens) (UniProt P01112). Nature of the assay: activated Ras mutant GTP binding inhibitors, dose response, biochemical, multiplex bead flow cytometry (AID 1341;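 active means dose-response curve with midpoint inside the tested range, moderate steepness, significant amplitude and little compound fluorescence or bead-attachment interference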;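 further: GST-tagged constitutively activated Ras mutant immobilized on beads and multiplexed with other GTPases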).

For part of these data: Potency and affinity values are given separately. Calls of active or inactive are those of the source.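 How the source made its calls, unless noted: active means dose curve with midpoint inside tested range, moderate steepness, plateau gap beyond fit error, low compound glow and bead-link interference; inactive means the rest.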

Cell division control protein 42 homolog (Homo sapiens), sequence (P60953 whole entry, looked up): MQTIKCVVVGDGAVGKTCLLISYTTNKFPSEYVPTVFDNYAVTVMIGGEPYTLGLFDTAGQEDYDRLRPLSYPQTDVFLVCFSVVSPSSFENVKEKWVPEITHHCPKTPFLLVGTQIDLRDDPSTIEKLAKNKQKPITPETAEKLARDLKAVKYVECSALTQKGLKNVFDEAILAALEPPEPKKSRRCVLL
GTPase HRas (Homo sapiens), sequence (P01112 whole entry, looked up): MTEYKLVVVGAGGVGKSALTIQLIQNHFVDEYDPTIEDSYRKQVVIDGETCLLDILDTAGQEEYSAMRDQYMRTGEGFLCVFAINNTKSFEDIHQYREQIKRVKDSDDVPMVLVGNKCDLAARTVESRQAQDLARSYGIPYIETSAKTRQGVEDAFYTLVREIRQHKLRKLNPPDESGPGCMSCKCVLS

Consider `COc1ccc(OCc2oc3ccc(OC)cc3c2C(=O)O)cc1`, for which the outcome in assay [1], in assay [4] and in assay [6] was inactive. In assay [2], the fluorescence, percent of control (lower = inhibition) is 53.9%. The same compound registered a GTP binding, percent of control in assay [3] of 82.7%. The compound further registered a GTP binding signal, raw median fluorescence (lower = inhibition) (MCF (arbitrary fluorescence units)) in assay [5] of 28.2.
On to `O=C(/C=C/c1ccc(N2CCC(c3ccccc3)=N2)cc1)c1ccccc1`, for which the compound was classed as inactive in assay [1], in assay [4] and in assay [6]. In assay [2], the fluorescence, percent of control (lower = inhibition) is 344%. For the same compound, the GTP binding, percent of control in assay [3] stood at 394%. In assay [5], this compound yielded a GTP binding signal, raw median fluorescence (lower = inhibition) (MCF (arbitrary fluorescence units)) of 651.
`Cc1cccc(CCNc2ncccc2C(=O)O)c1`: the compound was called inactive in assay [1], in assay [4] and in assay [6]. Moreover, in assay [2], the fluorescence, percent of control (lower = inhibition) stood at 122%. Moreover, the GTP binding, percent of control in assay [3] was 337%. Besides, the GTP binding signal, raw median fluorescence (lower = inhibition) (MCF (arbitrary fluorescence units)) in assay [5] is 101.
On to `O=C(O)Cn1cc(C(=O)C2CCCCC2)c2ccccc21`, for which the compound was classed as inactive in assay [1], in assay [4] and in assay [6]. In addition, the fluorescence, percent of control (lower = inhibition) in assay [2] was 59.5%. In assay [3], this compound had a GTP binding, percent of control of 88.6%. The GTP binding signal, raw median fluorescence (lower = inhibition) (MCF (arbitrary fluorescence units)) in assay [5] came to 32.
Turning to `O=C(O)C1=C[C@H](c2ccc(Br)cc2)C[C@H](OCc2ccc(CO)cc2)O1`, the outcome in assay [1], in assay [4] and in assay [6] was inactive. Moreover, in assay [2], the fluorescence, percent of control (lower = inhibition) is 30.3%. For the same compound, the GTP binding, percent of control in assay [3] is 82.5%. In addition, the GTP binding signal, raw median fluorescence (lower = inhibition) (MCF (arbitrary fluorescence units)) in assay [5] was determined as 230.
For `Cc1cc(C(=O)NNC(=S)NC(C)c2ccccc2)c2ccccc2n1` (stereo not given), the compound was called inactive in assay [1], in assay [4] and in assay [6]. In addition, in assay [2], the fluorescence, percent of control (lower = inhibition) was 95.6%. In addition, in assay [3], the GTP binding, percent of control turned out to be 177%. Moreover, the GTP binding signal, raw median fluorescence (lower = inhibition) (MCF (arbitrary fluorescence units)) in assay [5] came out at 197.
Regarding `O=C(O)C1CSC(CCc2ccccc2)N1` (stereo not given), the outcome in assay [1], in assay [4] and in assay [6] was inactive. Further, in assay [2], the fluorescence, percent of control (lower = inhibition) stood at 98.5%. The compound further had a GTP binding, percent of control in assay [3] of 125%. Further, the GTP binding signal, raw median fluorescence (lower = inhibition) (MCF (arbitrary fluorescence units)) in assay [5] was determined as 87.7.
Turning to `O=C(NCc1cccs1)c1cccn2c(=O)c3sccc3nc12`, the outcome in assay [1], in assay [4] and in assay [6] was inactive. The fluorescence, percent of control (lower = inhibition) in assay [2] worked out at 32.6%. The GTP binding, percent of control in assay [3] came out at 69.2%. This compound also gave a GTP binding signal, raw median fluorescence (lower = inhibition) (MCF (arbitrary fluorescence units)) in assay [5] of 138.
Turning to `CC(=O)Nc1ccc(Nc2ccc3c4c(cc(=O)n3C)-c3ccccc3C(=O)c24)cc1`, the result in assay [1], in assay [4] and in assay [6] was inactive. Besides, the fluorescence, percent of control (lower = inhibition) in assay [2] was determined as 34.8%. Also, the GTP binding, percent of control in assay [3] is 80.5%. The compound further returned a GTP binding signal, raw median fluorescence (lower = inhibition) (MCF (arbitrary fluorescence units)) in assay [5] of 205.
Regarding `C/C=C/c1ccccc1OCc1ccc(C(=O)O)o1`, the compound was classed as inactive in assay [1], in assay [4] and in assay [6]. Besides, the fluorescence, percent of control (lower = inhibition) in assay [2] is 180%. For the same compound, in assay [3], the GTP binding, percent of control turned out to be 326%. This compound returned a GTP binding signal, raw median fluorescence (lower = inhibition) (MCF (arbitrary fluorescence units)) in assay [5] of 420.
Turning to `COCc1cc(C)nc(N/N=C/c2ccc(-c3ccc(C(=O)O)c(Cl)c3)o2)c1C#N`, the result in assay [1], in assay [4] and in assay [6] was inactive. Moreover, the fluorescence, percent of control (lower = inhibition) in assay [2] was 30.6%. This compound showed a GTP binding, percent of control in assay [3] of 74.4%. Besides, the GTP binding signal, raw median fluorescence (lower = inhibition) (MCF (arbitrary fluorescence units)) in assay [5] was found to be 180.
On to `CCCNC(=O)C(=O)NCc1ccccn1`, for which the call in assay [1], in assay [4] and in assay [6] was inactive. For the same compound, the fluorescence, percent of control (lower = inhibition) in assay [2] came to 41.2%. Further, in assay [3], the GTP binding, percent of control came to 91.1%. In addition, the GTP binding signal, raw median fluorescence (lower = inhibition) (MCF (arbitrary fluorescence units)) in assay [5] was 323.
As to `COc1cc(/C=N/NC(=O)Nc2cccc3nsnc23)cc(OC)c1OC`, the compound was called inactive in assay [1], in assay [4] and in assay [6]. The fluorescence, percent of control (lower = inhibition) in assay [2] is 60.6%. In assay [3], this compound yielded a GTP binding, percent of control of 105%. This compound also gave a GTP binding signal, raw median fluorescence (lower = inhibition) (MCF (arbitrary fluorescence units)) in assay [5] of 126.
Regarding `CCCCCCCCCCCCCCCC(=O)Nc1cccc(C#CC(=O)c2ccc([N+](=O)[O-])cc2)c1`, the call in assay [1], in assay [4] and in assay [6] was inactive. In addition, the fluorescence, percent of control (lower = inhibition) in assay [2] was 66%. For the same compound, the GTP binding, percent of control in assay [3] is 186%. Further, the GTP binding signal, raw median fluorescence (lower = inhibition) (MCF (arbitrary fluorescence units)) in assay [5] was 134.
As to `Nc1nn2c(-c3ccccc3)cc(=O)[nH]c2c1N=Nc1ccc(Br)cc1`, the outcome in assay [1], in assay [4] and in assay [6] was inactive. The fluorescence, percent of control (lower = inhibition) in assay [2] stood at 27.4%. This compound displayed a GTP binding, percent of control in assay [3] of 78.1%. The compound also came in with a GTP binding signal, raw median fluorescence (lower = inhibition) (MCF (arbitrary fluorescence units)) in assay [5] of 197.

The values above are taken from PubChem BioAssay.
